These results are taken from PubChem BioAssay (NCI).

The panel holds about 79,000 compounds, 15% with a hit somewhere; the sample as a whole holds those more often. A number with no mark means an inactive call. Cut-off read from the data, not from the text of the source: active = growth inhibition above about 70%; inactive = the rest.

A short description of this experiment: NCI Yeast Anticancer Drug Screen. Data for the mlh1 rad18 strain (AID 175). Conditions: S. cerevisiae mlh1 rad18 strain growth inhibition; at 50.0 µM; stronger effect = higher value. In a few lines: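 Genetically defined yeast (DNA repair-deficient) exposed to compounds; growth inhibition determined relative to vehicle.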
For the molecule `CC(=O)NC1C(OCC(=O)NCCNc2ccc([N+](=O)[O-])c3[nH]c4ccccc4c(=O)c23)C(O)C(CO)OC1(C)OCc1ccccc1` (centres undefined), the growth inhibition was -3.4%.

For the molecule `O=C(CCCl)OC1CCCC1`, the growth inhibition was 9%. Under `CN(/N=C\c1ccc2ccccc2c1)C1=NCCN1` stands -12.1%; under `C(=C\c1cc(-c2cc(/C=C/c3ccccc3)[nH]n2)n[nH]1)/c1ccccc1`, 44.4%; under `CCOC(=O)CCC(C(=O)c1cccnc1)c1ccccn1` (centres undefined), -7.05%. Next, `COc1c(CO)cc(C)cc1CO`: 0.5%. Under `Cc1ccc(OCCNCCO)cc1` stands 18.2%; under `CCCCCCCCCCCCCCCCCC(CCCCCCCC)CCCCCCCC`, 23.6%; under `CCCCCCn1cnc2c(=S)nc[nH]c21`, 12.8%.

With `O=S(O)CCCCSSCC(O)CO` (centres undefined), the growth inhibition was 13.7%. Under `O=C1OC(c2cccc(Cl)c2)=N/C1=C\c1cc(Br)ccc1O` stands 5.95%. Under `CC(CC#N)NC(=O)C1CCC(N)=N1` (centres undefined) stands -9.9%; under `CCCCCCCCCCCCCCCCS`, -4.8%. Under `CCOC(=O)CC1(c2ccccc2)OC(=O)c2ccccc21` (centres undefined) stands -11.2%. For the molecule `NC(N)=NC(N)=Nc1ccccc1Br`, the growth inhibition is -3.85%. Under `CN(C)c1nc(-c2ccccc2)c(Cc2ccccc2)c(=O)o1` stands 7.8%; under `c1cc2c3c(c1)ccc1ccc4cccc(c4c13)O2`, -47.9%; under `CC(C)CCC[C@@H](C)[C@H]1CC[C@H]2[C@@H]3CC[C@H]4C[C@H](N[C@@H]5CC[C@@]6(C)[C@@H](CC[C@@H]7[C@@H]6CC[C@]6(C)[C@@H]([C@H](C)CCCC(C)C)CC[C@@H]76)C5)CC[C@]4(C)[C@H]3CC[C@]12C`, 36.7%.

As for `O=C(N/N=C/c1cc(Br)cc(Br)c1O)c1ccccc1`, the growth inhibition was 28.4%. Next, `O=[N+]([O-])c1ccc(N=C/C=C/Nc2ccc([N+](=O)[O-])cc2)cc1`: 20.8%. Next, `CC(C)(/C=N\O)NO`: -0.9%. Next, `CC(=O)OC1CCC2(C)C(CCC3(C)C2CCC2C4C5OC(=O)C4(CCC5(C)C)CCC23C)C1(C)C` (centres undefined): 4.6%; `O=C1NC(=O)c2c1c1cnn(-c3ccccc3)c1n1cccc21`: 17.7%. `O=C1c2ccccc2-c2ccc(-n3c(=O)c4ccccc4c4ccccc4c3=O)cc21`: the growth inhibition is 25.4%.
